# Data published in article PMC13083723 (Patterns, 2026).
# About 190 (3.5%) of roughly 5,400 compounds showed an effect of 50% or more. The list comes from a sample in which strong results are over-represented; it also holds similar structures and randomly drawn compounds. Starred links: 1 amine or outer side, 2 acyl side, 3 side chain; linkers in the order of their positions; H or OH if unused. Positions of bridges follow the written chain, without caps; N, C: chain ends. Non-standard residues stand in square brackets, D forms with d. Residues, ends and D or L forms follow the SMILES beside them. *: point of attachment. X5 = NC1=N[C@@H](O)C[C@H]([C@H](N[*:1])C(=O)[*:2])N1; ΔAla(Z-3-ureido) = NC(=O)N/C=C(\N)C(=O)O; β3hOrn = NCCC[C@H](N)CC(=O)*; Dap = NC[C@H](N)C(=O)O
# Test system: Vero-E6
# Assay: primary screen, phospholipidosis by LipidTOX staining; higher = more effect of the substance
# Details: 10 µM
# Outline: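 Single-concentration screen at 10 μM, with DMSO 0.1 v/v % and amiodarone 10 μM as controls. Read-out is LipidTOX Red phospholipid staining, which tolerates aldehyde fixation, in Vero-E6 cells.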
row,Structure (SMILES),result_ITMP [%]
1,CN1C2CCC1CC(OC(c1ccccc1)c1ccc(Cl)cc1)C2 (stereo not shown),98.3
2,C[C@]12CCC(=O)C=C1CC[C@@H]1[C@@H]2CC[C@@]2(C)[C@H]1CC[C@]2(C)O,0.46
3,Fc1cc(-c2cccc3ncc(-c4cnn(C5CCNCC5)c4)nc23)cc(F)c1CN1CCOCC1,73.3
4,CN(c1nccc(=O)[nH]1)C1CCN(c2nc3ccccc3n2Cc2ccc(F)cc2)CC1,0.52
5,Cc1c(N)nc([C@H](CC(N)=O)NC[C@@H](N)C(N)=O)nc1C(=O)N[C@H](C(=O)N[C@@H](C)[C@H](O)[C@@H](C)C(=O)N[C@@H](C(=O)NCCc1nc(-c2nc(C(=O)NCCC[S+](C)C)cs2)cs1)[C@@H](C)O)C(O[C@H]1O[C@H](CO)[C@H](O)[C@@H](O)[C@H]1O[C@H]1O[C@H](CO)[C@@H](O)[C@H](OC(N)=O)[C@@H]1O)c1c[nH]cn1 (stereo partly shown),7.07
6,Clc1cccc(N2CCNCC2)c1,4.14
7,CCN(CC)CCCC(C)Nc1c2ccc(Cl)cc2nc2ccc(OC)cc12 (stereo not shown),110
8,C[C@H]1[C@H](C)CC[C@]2(C(=O)O)CC[C@]3(C)C(=CC[C@@H]4[C@@]5(C)C[C@@H](O)[C@H](O)[C@@](C)(CO)[C@@H]5CC[C@]43C)[C@H]12,-2.77
9,CCN1CCC(n2cc(CNc3cc(Cl)c4ncc(C#N)c(Nc5ccc(F)c(Cl)c5)c4c3)nn2)CC1,9.34
10,S=C(NC1CCCCC1)N1CCC(c2c[nH]cn2)CC1,1.61
11,Cn1cnc2c(NCc3ccccc3)nc(NCCO)nc21,-1.91
12,Cc1cc2nc3c(=O)[nH]c(=O)nc-3n(C[C@@H](O)[C@@H](O)[C@@H](O)COP(=O)([O-])O)c2cc1C,1.6
13,OCCN1CCN(CC/C=C2/c3ccccc3Sc3ccc(C(F)(F)F)cc32)CC1,83.6
14,O=C(O)c1cc(O)c2ccccc2n1,3.47
15,CNc1ncc2cc(-c3cc(NC(=O)NCCC(C)(C)C)c(F)cc3C)c(C)nc2n1,-7.16
16,COc1ccc(F)c(F)c1C(=O)c1cnc(NC2CCN(S(C)(=O)=O)CC2)nc1N,16.3
17,CCC1=C[C@@H]2C[N@](C1)Cc1c([nH]c3ccccc13)[C@@](C(=O)OC)(c1cc3c(cc1OC)N(C)[C@H]1[C@@](O)(C(=O)OC)[C@H](OC(C)=O)[C@]4(CC)C=CCN5CC[C@]31[C@@H]54)C2,7.31
18,COc1ccc(CCNCc2ccc(OCc3ccc(Cl)nc3)c(OC)c2)cc1OC,59.3
19,CN1[C@@H]2CC[C@H]1C[C@@H](OC(c1ccccc1)c1ccccc1)C2,35.6
20,COc1ccc2c(c1)N(C[C@H](C)CN(C)C)c1ccccc1S2,53
21,CC(COc1ccccc1)N(CCCl)Cc1ccccc1 (stereo not shown),0.48
22,COc1ccc2cc1Oc1ccc(cc1)C[C@H]1c3c(cc4c(c3Oc3cc5c(cc3OC)CCN(C)[C@@H]5C2)OCO4)CCN1C,57

row,Structure (SMILES),result_ITMP [%]
1,CCC(=O)O[C@H]1CCC2C3CCC4=CC(=O)CC[C@]4(C)C3CC[C@@]21C (stereo partly shown),5.62
2,CO[C@H]1CC[C@H](N(c2cc(C3=CCCCC3)sc2C(=O)[O-])C(=O)[C@H]2CC[C@H](C)CC2)CC1,-0.87
3,CCOC(=O)OC(C)OC(=O)C1N2C(=O)C(NC(=O)[C@H](N)c3ccccc3)C2SC1(C)C (stereo partly shown),-2.51
4,CC(C)(C)c1ccc(C(O)CCCN2CCC(C(O)(c3ccccc3)c3ccccc3)CC2)cc1 (stereo not shown),-4.73
5,C/N=C(/NS(=O)(=O)c1ccc(Cl)cc1)N1CC(c2ccccc2)C(c2ccc(Cl)cc2)=N1 (racemic),-1.59
6,CC/C(=C(\c1ccccc1)c1ccc(OCCN(C)C)cc1)c1ccccc1,49.4
7,C#C[C@]1(OC(C)=O)CCC2C3CCC4=C/C(=N/O)CCC4C3CC[C@@]21CC (stereo partly shown),1.9
8,CNC(=O)c1ccccc1Nc1nc(Nc2ccc(N3CCOCC3)cc2OC)ncc1Cl,3.78
9,CNCC/C=C/c1cccnc1,-4.64
10,NC(=O)OC[C@@H]1[C@H](NC(=O)/C(=N\OCC(=O)[O-])c2csc(N)n2)C(=O)N1S(=O)(=O)[O-],0.72
11,C[C@]12CC[C@@H](O)C[C@@H]1CC[C@@H]1[C@@H]2CC[C@]2(C)C(c3ccccc3)=CC[C@@H]12,-2.07
12,CCOc1ccc(-c2ccc(Cn3c(CC(C)(C)C(=O)[O-])c(SC(C)(C)C)c4cc(OCc5ccc(C)cn5)ccc43)cc2)cn1,0.09
13,CC(=O)NCCc1c[nH]c2ccccc12,-3.74
14,CO[C@H]1O[C@@H]2O[C@@]3(C)CC[C@H]4[C@H](C)CC[C@@H]([C@H]1C)[C@@]24OO3,-0.98
15,CO[C@@]1(NC(=O)Cc2cccs2)C(=O)N2C(C(=O)[O-])=C(COC(N)=O)CS[C@@H]21,-2.27
16,CC(=O)C(=O)[O-],-8.52
17,O=C(c1ccc(-c2ccc(Cl)cc2)o1)N(Cc1ccccn1)c1ccc(N2CCNCC2)cc1,104
18,COc1cc(C(=O)OCCCN2CCCN(CCCOC(=O)c3cc(OC)c(OC)c(OC)c3)CC2)cc(OC)c1OC,58.7
19,O=C([O-])[C@H](O)[C@@H](O)[C@H](O)[C@H](O)CO,-4.67
20,COc1cc(NC(C)CCCN)c2ncccc2c1 (stereo not shown),1.37
21,CN[C@@H]1Cc2cccc3nc(O)n(c23)C1,5.61
22,Cc1cc2c(s1)Nc1ccccc1N=C2N1CCN(C)CC1,-8.9

row,Structure (SMILES),result_ITMP [%]
1,CCC(=O)O[C@@H](OP(=O)(CCCCc1ccccc1)CC(=O)N1C[C@H](C2CCCCC2)C[C@H]1C(=O)[O-])C(C)C (stereo partly shown),-3.03
2,Cc1[nH]c(/C=C2\C(=O)Nc3ccc(S(=O)(=O)N(C)c4cccc(Cl)c4)cc32)c(C)c1C(=O)N1CCN(C)CC1,7.98
3,O=C([O-])CN(CCN(CC(=O)[O-])CC(=O)O)CCN(CC(=O)[O-])CC(=O)O,0.03
4,O=C(NCCN1CCOCC1)c1ccc(Cl)cc1,-6.19
5,CCCCCCCC/C=C\CCCCCCCC(=O)N[C@@H](CO)Cc1ccc(O)cc1,-1.63
6,CCCCCCCCCCCCCCCC(=O)OCCC1CCN(CCCN2c3ccccc3Sc3ccc(S(=O)(=O)N(C)C)cc32)CC1,-5.2
7,CN/C(=N\C#N)NCCSCc1nc[nH]c1C,-2.74
8,CCN(CC)CCCCN1c2ccccc2Oc2ccc(Cl)cc21,69.7
9,C=CCn1c(=O)n([C@@H]2O[C@H](CO)[C@@H](O)[C@H]2O)c2nc(N)nc(O)c21,-1.06
10,Nc1ccc(S(=O)(=O)[O-])cc1,-6.57
11,CCCC1(CCC)CCC2(CCN(CCCN(CC)CC)C2)CC1,109
12,O=C(c1ccc(F)c(F)c1Nc1ccc(I)cc1F)N1CC(O)([C@@H]2CCCCN2)C1,78.8
13,CC1(C)C[C@@H]1C(=O)N/C(=C\CCCCSC[C@H](N)C(=O)[O-])C(=O)O,-1.62
14,CN1CCN(c2ccc(Nc3ncc4cc(C#N)c(=O)n(C5CCCC5)c4n3)cc2)CC1,-0.88
15,CC(=O)O.CC(=O)O.N.NC1CCCCC1.[Cl][Pt][Cl],-1.8
16,O=C(Nc1ccc2c(O)cc(S(=O)(=O)[O-])cc2c1)Nc1ccc2c(O)cc(S(=O)(=O)[O-])cc2c1,-7.47
17,c1ccc2c(c1)Sc1ccccc1N2CC1CN2CCC1CC2 (stereo not shown),71.6
18,C[C@]12CCC(=O)C=C1CC[C@@H]1[C@@H]2CC[C@@]2(C)[C@H]1CC[C@]2(O)C(=O)CO,-5.73
19,CS(=O)(=O)CCNCc1nc(-c2ccc3ncnc(Nc4ccc(OCc5cccc(F)c5)c(Cl)c4)c3c2)cs1,2.46
20,O=C(O)c1ccc2[nH]cc(CCCCN3CC=C(c4ccccc4)CC3)c2c1,-12.5
21,CN1C2C=C(c3sccc3Br)CC1CC2 (stereo not shown),6.82
22,CCOc1cc2ncc(C#N)c(Nc3ccc(OCc4cccc(F)c4)c(Cl)c3)c2cc1NC(=O)/C=C/CN(C)C,-0.47

row,Structure (SMILES),result_ITMP [%]
1,CCCC(=O)c1cc(F)ccc1OCC(O)CNC(C)(C)C (stereo not shown),20.3
2,CC(=O)c1ccc2c(c1)N(CCCN(C)C)c1ccccc1S2,42.6
3,O=C([O-])C1[O][Sb]2[O]C(=O)C([O]2)C(C(=O)[O-])[O][Sb]2[O]C(=O)C1[O]2 (stereo not shown),-8.7
4,NCCC[C@H](N)CC(=O)N[C@H]1CNC(=O)[C@H]([C@H]2C[C@H](O)N=C(N)N2)NC(=O)/C(=C/NC(N)=O)NC(=O)[C@H](CO)NC(=O)[C@H](CO)NC1=O (β3hOrn-[Dap]SS[ΔAla(Z-3-ureido)][X5]; lactam 1-C),-3.72
5,COc1ccc(C(=O)/C(Br)=C/C(=O)[O-])cc1,7.96
6,Cc1[nH]c2ccc(Cl)cc2c1C1=CCNCC1,96.8
7,NC1CCN(c2cccc(Cl)n2)CC1,6.27
8,CC(C)c1ccc2c(c1)CC[C@H]1[C@](C)(CN)CCC[C@]21C,80.5
9,COc1ccc(C[C@@H](C)[C@@H](C)Cc2ccc(OC)c(OC)c2)cc1OC,6.63
10,CC(C)COCC(CN(Cc1ccccc1)c1ccccc1)N1CCCC1 (stereo not shown),66.8
11,Cc1cc(Nc2ccc(NC(=O)c3ccc(Nc4ccnc5ccccc45)cc3)cc2)nc(N)n1,13.5
12,O=C(NC(Cc1c[nH]c2ccccc12)C(=O)[O-])c1ccc(Cl)cc1 (stereo not shown),-0.44
13,COc1cc(CN(CCN)C(=O)c2cccs2)ccc1OCc1ccccc1,85.4
14,C[C@]12C=CC(=O)C=C1CCC1C2[C@@H](O)C[C@@]2(C)C1CC[C@]2(O)C(=O)COP(=O)([O-])[O-] (stereo partly shown),-4.14
15,C[C@]12C=CC(=O)N[C@@H]1CC[C@@H]1[C@@H]2CC[C@]2(C)[C@@H](C(=O)Nc3cc(C(F)(F)F)ccc3C(F)(F)F)CC[C@@H]12,-3.63
16,C=C1/C(=C\C=C2/CCC[C@]3(C)[C@@H]([C@H](C)/C=C/[C@@H](O)C4CC4)CC[C@@H]23)C[C@@H](O)C[C@@H]1O,-1.18
17,Cn1cc(C(=O)C(=O)N[C@H]2CN3CCC2CC3)c2ccccc21,4.71
18,COc1cc(C(=O)N2CCC(N3CCN(C)CC3)CC2)ccc1Nc1ncc2c(n1)N(C)c1ccccc1C(=O)N2C,37.9
19,O=S(=O)([O-])c1ccc(O)cc1,-0.61
